Measurements: PubChem BioAssay AID504424 (National Center for Advancing Translational Sciences (NCATS), 2011)
This is one part of the list. Activity calls are given as the source filed them.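 Rule for the calls: active = compounds that showed inhibition of Dyrk1a and received a fitted potency; inactive = compounds that showed no inhibition.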

target: Dual specificity tyrosine-phosphorylation-regulated kinase 1A (Homo sapiens) (UniProt Q13627); assay: Kinase Inhibition Study on Inhibitors of Dyrk1a (Reaction Biology data); details: Reaction Biology kinase assay, 10 uM ATP
Source text: NIH Molecular Libraries Probe Production Centers Network [MLPCN] NIH Chemical Genomics Center [NCGC] MLPCN Grant: 1R03MH084827-01 Assay Submitter (PI): Tom Misteli NCGC Assay Overview: Alternative splicing of pre-mRNAs plays a major role in the regulation of eukaryotic gene expression. Alternative splicing is now thought to be one of the primary reasons for the complexity of higher organisms leading to an average of three protein isoforms per gene. Aberrant splicing can lead to a number of diseases and is known to play a role in rare genetic diseases such as progeria syndrome. Hutchinson-Gilford Progeria Syndrome (HGPS) is a pediatric premature aging disease caused by a spontaneous mutation in the lamin A/C (LMNA) gene due to a single point mutation in the lamin A gene effecting 1 in 4 million people. To identify both specific splicing modulators of the lamin A gene as well as general splicing modulators, a cell-based HTS assay was developed using a minigene reporter system (AIDs, 1459 & 1487). […] The Clk family is part of the CMGC group of protein kinases which includes Dyrks and are essential kinases found in all eukaryotes. […] This AID is to summarize the activity of these analogs in Dyrk1a.
All kinase reactions were performed using 10 uM ATP in the assay. 100% activity was taken from kinase reactions with DMSO alone (the vehicle used for compound stock solutions).

Potency, active:
c1coc(CCNc2ncnc3ccc(-c4ccc5c(c4)OCO5)cc23)c1 74 nM, CC(Nc1ncnc2ccc(-c3ccc4c(c3)OCO4)cc12)c1ccco1 (centres undefined) 5600 nM, c1nc(N2CCOCC2)c2cc(-c3ccc4c(c3)OCO4)ccc2n1 723 nM, CN(Cc1cncn1C)c1ncnc2ccc(-c3ccc4c(c3)OCO4)cc12 2450 nM
